{"source": "PubChem BioAssay (NCATS)", "note": "Inconclusive results are not listed. The source made the active and inactive calls. Calls follow the shape of the dose curve; as a rule, active = well fitted inhibition curve with a large enough effect; inconclusive = small, poorly fitted or top-dose-only effect; inactive = flat fitted curve, though single readings scatter."}
{"system": "PC15", "assay": "qHTS profiling for inhibitors of Plasmodium falciparum proliferation (AID 504749);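 also: 0% = DMSO vehicle and full inhibition = artemisinin control; nearly all actives have a fitted effect of over 60% in size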", "settings": "P. falciparum in erythrocytes, SYBR Green DNA, 72 h; series mostly up to 28.7 µM; activity, negative = inhibition: at the top concentration", "procedure,_shortened": "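Fluorescence of SYBR Green-bound parasite DNA, read at 485/535 nm, served as the growth measure. Infected erythrocytes were cultured with compound 72 h; artemisinin (0.29 uM) and DMSO wells defined the normalization range.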"}
{"smiles": "CC(=O)Nc1ccccc1", "activity, negative = inhibition": "6.75% (inactive)"}
{"smiles": "O=C(/C=C/c1ccccc1)OCc1ccccc1", "activity, negative = inhibition": "2.2% (inactive)"}
{"smiles": "c1ccc2[nH]ccc2c1", "activity, negative = inhibition": "3.89% (inactive)"}
{"smiles": "NC(N)=NS(=O)(=O)c1ccc(N)cc1", "activity, negative = inhibition": "4.75% [at 12.8 µM] (inactive)"}
{"smiles": "Cc1ccc(S(=O)(=O)NC(=O)NC2CCCCC2)cc1", "activity, negative = inhibition": "19.6% (inactive)"}
{"smiles": "C[C@H]1COc2c(C3(N)CC3)c(F)cc3c(=O)c(C(=O)O)cn1c23", "activity, negative = inhibition": "9.75% (inactive)"}
{"smiles": "Cc1c(NC(C)C)c(=O)n(-c2ccccc2)n1C", "activity, negative = inhibition": "7.51% (inactive)"}
{"smiles": "CCCCCC(N)=O", "activity, negative = inhibition": "8.32% (inactive)"}
{"smiles": "Cn1c(=O)c2c(ncn2CCO)n(C)c1=O", "activity, negative = inhibition": "3.06% (inactive)"}
{"smiles": "CC(C)c1cc2c(cc1S(=O)(=O)O)[C@@]1(C)CCC[C@@](C)(C(=O)O)[C@@H]1CC2", "activity, negative = inhibition": "5.68% (inactive)"}
{"smiles": "O=C(NCCCN1CCOCC1)c1ccc(Cl)cc1", "activity, negative = inhibition": "-14.6% (inactive)"}
{"smiles": "COc1ccccc1OC(=O)Oc1ccccc1OC", "activity, negative = inhibition": "3% (inactive)"}
{"smiles": "OCc1ccc(Cl)cc1Cl", "activity, negative = inhibition": "1.02% (inactive)"}
{"smiles": "CC(=O)Nc1cccc(O)c1", "activity, negative = inhibition": "4.85% (inactive)"}
{"smiles": "FC(F)(F)C(Cl)Br", "note": "(centres undefined)", "activity, negative = inhibition": "-2.7% (inactive)"}
{"smiles": "Cc1c(N(C)C)c(=O)n(-c2ccccc2)n1C", "activity, negative = inhibition": "4.56% (inactive)"}
{"smiles": "COC(=O)c1cccnc1", "activity, negative = inhibition": "7.4% (inactive)"}
{"smiles": "CCN(CC)CC1CCCCN1CC(=O)N1c2ccccc2C(=O)Nc2cccnc21", "note": "(centres undefined)", "activity, negative = inhibition": "3.91% (inactive)"}
{"smiles": "Cc1cccc(Nc2ccccc2C(=O)O)c1C", "activity, negative = inhibition": "16.8% (inactive)"}
{"smiles": "COc1ccccc1Oc1c(NS(=O)(=O)c2ccc(C(C)(C)C)cc2)nc(-c2ncccn2)nc1OCCO", "activity, negative = inhibition": "6.9% (inactive)"}
{"smiles": "CCc1nnc(NS(=O)(=O)c2ccc(N)cc2)s1", "activity, negative = inhibition": "8.33% (inactive)"}
{"smiles": "Cc1c(C(=O)NCCO)[n+](=O)c2ccccc2n1[O-]", "activity, negative = inhibition": "0.598% (inactive)"}
{"smiles": "O=C1c2cccc(O)c2C(=O)c2c(O)cccc21", "activity, negative = inhibition": "0.942% (inactive)"}
{"smiles": "CCCCCCCC(=O)OCC(COC(=O)CCCCCCC)OC(=O)CCCCCCC", "activity, negative = inhibition": "8.7% (inactive)"}
